This is a sample that favours compounds with a hit; in the whole collection about 19% have one here.
TDP1 cell noCPT – qHTS for Inhibitors of human tyrosyl-DNA phosphodiesterase 1 (TDP1): qHTS in cells in absence of CPT. 15% of 420,000 active. Potency, µM (titrated, usually from 46.2 µM), inactives show top-dose activity change, negative = growth inhibition, actives largely listed as inhibitors. DT40 Tdp1-/- hTDP1 cells, no CPT, ATP luminescence, 48 h; further: potency means the concentration at half of the fitted maximal effect; nearly all actives have a fitted effect of over 55% in size
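Chicken DT40 Tdp1-/- cells complemented with human TDP1, screened without camptothecin (DMSO vehicle only), 400 cells/well. Compounds pin-transferred, cells incubated at 37 °C for at least 48 hr. Growth read as ATP-dependent luminescence (CellTiter-Glo, 30 min at RT).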
TDP1 cell CPT – DT40-hTDP1 cell growth loss with CPT | chicken DT40 Tdp1-/-;hTDP1 cells + 20 nM CPT, ATP luminescence, 48 h | AID 686979 | Potency, µM (titrated, usually from 46.2 µM), for inactives: at the top dose activity change, negative = growth inhibition, most hits filed as inhibitors | 12% of 420,000 active; further: potency means the concentration at half of the fitted maximal effect; nearly all actives have a fitted effect of over 55% in size
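Chicken DT40 Tdp1-/- cells stably complemented with human TDP1 were seeded at 400 cells/well in medium containing 20 nM camptothecin, exposed to pin-transferred compounds, and grown at 37 °C for at least 48 hr. Viability was read as ATP luminescence.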
IL1B secr inh – inhibitors of inflammasome signaling (IL-1 beta secretion) | THP-1 LPS/ATP IL-1B secretion, AlphaLISA, 16 h; hits give low values | 4.7% of 360,000 active | activity change, % at 57.5 µM; in the data active means activity change below about -50%; inconclusive means mostly about -30% to -49%
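Secreted IL-1B measured by AlphaLISA bead assay after 16 h compound exposure of THP-1 cells; compounds (final up to 57.5 uM) added 1 h before LPS (250 ng/mL) and ATP (1.25 mM) stimulation; lower signal means less secretion.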
HT1080NT lethal – kills 2HG-producing HT-1080-NT fibrosarcoma cells. HT-1080-NT fibrosarcoma viability, CellTiter-Glo ATP luminescence, 48 h. Potency, µM (top dose mostly 46.1 µM), for the others: at the top dose activity, negative = less viability, actives largely listed as cytotoxic. 1.6% of 360,000 active;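 further: NT is the 2HG producing partner of a matched IDH1 knockdown line; potency means the concentration at half of the fitted maximal effect; 0% = DMSO-treated cells and -100% = media-only wells without cells; nearly all actives have a fitted effect of over 55% in size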
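Luminescent CellTiter-Glo readout after 48 hours of compound exposure at 37 degrees C defined viability of HT-1080-NT cells. Activity was normalized to DMSO wells and cell-free media wells; concentration-response curves were fitted and assigned curve classes.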
HT1080 IDH1KD tx – toxicity to HT-1080 IDH1 knockdown cells (counter line); HT-1080 IDH1 knockdown viability, ATP luminescence, 48 h; Potency, µM (top dose mostly 46.1 µM), for inactives: top-dose activity, negative = toxicity, actives largely listed as cytotoxic; 2% of 360,000 active;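 further: potency means the concentration at half of the fitted maximal effect; 0% = DMSO wells and -100% = cell-free medium wells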
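In this qHTS, HT-1080 cells depleted of IDH1 are exposed for 48 h at 37 °C to compound titrations. Toxicity is scored from CellTiter-Glo luminescence, with DMSO as full viability and medium alone as none.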
Numbers without * were called inactive; i = inactive; ? = inconclusive; . = no result given; [ ] = dose if it differs, or a comment. Unless noted, the call rests on the fitted dose curve; in most records, active means well fitted curve in the direction sought with a large enough effect; inconclusive means small, poorly fitted or top-dose-only effect, or another doubt; inactive means no such curve, though single readings can be large; an effect the other way counts as inactive or inconclusive. Unless noted, on the % scale 0 is the no-effect control and ±100 the full control effect.

SMILES	TDP1 cell noCPT	TDP1 cell CPT	IL1B secr inh	HT1080NT lethal	HT1080 IDH1KD tx
O=C(Cn1c(=O)n(-c2ccc(Cl)cc2)c(=O)c2c3c(sc21)CCC3)c1ccc(F)cc1	9.2µM*	8.2µM*	.	.	.
N#C/C(=C\c1ccc(-c2ccccc2C(=O)O)o1)c1nc2ccccc2[nH]1	15µM*	?	?	22%	12%
CC(C)(C)c1ccc(CN2CCN(C(c3ccccc3)c3ccc(Cl)cc3)CC2)cc1 (centres undefined)	24µM*	13µM*	.	.	.
CCCCN(C)C(=O)Cn1nc(Cc2ccncc2)c2ccccc2c1=O	-8%	1%	7	25%	12%
COc1ccc(C(C(=O)NC2CCCC2)N(C(=O)c2ccoc2C)c2cc(C)cc(C)c2)cc1 (centres undefined)	29µM*	26µM*	?	-17%	-30%
CC(=O)c1cn(CC(=O)Nc2ccccc2Cl)c2ccccc12	9.2µM*	16µM*	32	1%	?
CCOc1ccc(-c2[nH]ncc2Oc2cccc(OC)c2)c(O)c1	?	?	-5	?	?
COc1ccc(-n2c(=O)c3ccccc3n(Cc3cccc(C)c3)c2=O)cc1	-20%	?	.	.	.
COc1cc(C2NCC(c3ccc(Cl)cc3Cl)c3c2[nH]c2ccccc32)cc(OC)c1OC (centres undefined)	18µM*	?	-66*	18µM*	15µM*
CCCCC(=O)Nc1ccc(S(=O)(=O)N2CCCCC2c2cccnc2)cc1 (centres undefined)	13µM*	18µM*	0	-1%	-10%
O=C(NCCc1ccccc1)c1nc(-c2ccc(Cl)cc2)n2c1CCCCC2	10µM*	12µM*	.	.	.
O=C(CCn1c(=S)oc2ccccc21)NC1CCCCCCC1	5%	-16%	2	2%	-11%
O=C(O)c1c2c(nc3ccc(S(=O)(=O)N4CCC(C(=O)NC5CCCCCC5)CC4)cc13)CCCC2	8%	-6%	4	-1%	4%
COc1ccc(OC)c(S(=O)(=O)Nc2ccc3c(c2)OCCO3)c1	?	?	-20	-1%	-8%
Cc1ccc(NC(=O)c2ccc3nc(Cc4ccccc4)oc3c2)cc1F	-14%	?	.	.	.
COC(=O)C1(C(=O)OC)C[C@H](/C=C/c2ccccc2)N(Cc2ccccc2OC)[C@@H]1c1ccccc1	15µM*	?	0	-7%	-7%
O=C(O)CCc1ccc2ccccc2c1	-27%	4%	.	.	.
Cc1ccc(-c2cnc(C(O)c3ccc(Cl)cc3C)[nH]2)cc1 (centres undefined)	?	23µM*	-18	-19%	-21%
COc1cc(C(C)=O)ccc1OCCN1CCC(Cc2ccccc2)CC1	?	?	-64*	-23%	?
Cc1ccccc1CNC(=O)C1CCN(c2nn3cc(-c4ccc(F)cc4)nc3s2)CC1	-14%	-19%	.	.	.
CC(=O)Oc1ccc2c(c1)CCC1C2CC[C@]2(C)C(=O)CCC12 (some centres undefined)	-9%	3%	.	.	.
Cc1ncc2c(c1CNC(=O)c1ccsc1)CCN(C(=O)c1c(F)cccc1Cl)C2	-19%	3%[9.04 µM]	.	.	.
N/C(=N\OC(=O)c1ccccc1)C(C(=O)NOC(=O)c1ccccc1)C1CCCCC1 (centres undefined)	18µM*	26µM*	?	?	?
COc1cccc(C(NC(C)=O)c2nc(-c3cnn(C)c3)cs2)c1 (centres undefined)	1%	?	-1	8%	21%
Cc1cc(C)c2c(n1)SCC(=O)N2CC(=O)Nc1c(C)cccc1C	?	-7%	-15	2%	-1%
SMILES	TDP1 cell noCPT	TDP1 cell CPT	IL1B secr inh	HT1080NT lethal	HT1080 IDH1KD tx
COc1ccccc1CNc1ncnc2ccc(-c3cccc(NS(C)(=O)=O)c3)cc12	1.5µM*	1.6µM*	.	.	.
Oc1cccc(/C=N/Nc2nn3cnnc3c3ccccc23)c1	-24%	-29%	7	-12%	-11%
O=C(CONS(=O)(=O)c1ccc(Cl)cc1)NCCNc1ncc(C(F)(F)F)cc1Cl	?	2%	-55*	?	?
CC(C)c1cc(C(=O)NNC(=S)NCc2ccco2)c(O)c(C(C)C)c1	?	?	-54*	?	16µM*
Cc1c(/C=C(\C#N)C(=O)NCc2ccccc2)cc(C#N)n1C	-24%	-1%	-8	-6%	-6%
COc1ccc(NC(=O)CSc2nc3ccccc3nc2N2CCCC2)cc1	?	?	-19	7%	-8%
Cc1ccc([N+](=O)[O-])cc1NC(=O)c1ccc(C(C)(C)C)cc1	13µM*	?	?	?	-14%[9.24 µM]
COCCNC(=O)c1c(N)n(/N=C/c2ccc(F)cc2)c2nc3ccccc3nc12	?	?	-26	7%	10%
N#Cc1ccccc1S(=O)(=O)N1CCN(C(=O)c2cc(=O)[nH]c3ccccc23)CC1	4%	?	32	-7%	0%
Cc1ccc(N=Cc2nc(-c3ccco3)oc2O)cc1	?	-9%	.	-4%	24%[9.24 µM]
CC(C)c1nc2sc3c(NCc4ccco4)ncnc3c2c2c1COC(C)(C)C2	23µM*	18µM*	?	-26%	?
CC(C)CCNC(=O)c1nnc(Cc2ccc(Cl)cc2)o1	-15%	-4%	19	1%	8%
CNc1ccc2ncc(-c3ccc(OC)c(OC)c3)n2n1	2.1µM*	2.6µM*	-66*	18µM*	?
CC(C)(C)NC(=O)Cn1c(Cl)nc2ccccc21	?	-19%	27	1%	0%
Cc1cc(C)cc(C(=O)NCC(=O)OCC(=O)NCc2ccco2)c1	7%	2%	19	4%	1%
COc1ccc(-c2nc(NCCCN(C)C)c3ccccc3n2)cc1	?	-25%	?	-23%	-6%
CCc1nc(CN2CCN(c3ccc(C(F)(F)F)cn3)CC2)c(C)[nH]1	6.5µM*	12µM*	0	?	-13%
CC(NC(=O)/C=C/c1ccc(Br)cc1)c1ccc(Cl)cc1 (centres undefined)	?	?	12	-9%	15%
COc1ccc(C(=O)/C=C/c2ccc(OC)cc2OC)c(O)c1	?	?	-13	-3%	2%

Screens as filed in PubChem BioAssay.
